# Test results from PubChem BioAssay (NCATS).
# Records with an inconclusive call do not appear. Where a call stands in place of a potency, no number is given. Unmarked numbers belong to inactive results. Calls of active or inactive are those of the source. Calls come from the whole dose curve; as a rule, active = well fitted curve in the direction sought with a large enough effect; inconclusive = small, poorly fitted or top-dose-only effect, or another doubt; inactive = no such curve, though single readings can be large; an effect the other way counts as inactive or inconclusive.
# What was measured:
# HEK293 = assay: Cytotoxic Profiling of Annotated Libraries Using Quantitative High-Throughput Screening (AID 1296008); details: Five cell lines viability, CellTiter-Glo ATP luminescence, 48-72 h; max response: hits give low values; note: nearly all actives have a fitted effect of over 60% in size
# How it was run: (§1)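 Compounds were pin-transferred onto cells and incubated 48 or 72 hr at 37 degree Celsius, 95% humidity. CellTiter-Glo was added, plates sat 10 min at room temperature, then ATP-coupled luminescence was imaged as the viability read-out.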
# KB-3-1 = assay: as above; details: Five cell lines viability, CellTiter-Glo ATP luminescence, 48-72 h; max response: hits give low values
# How it was run: as §1
# NIH3T3 [1] = assay: as above; details: Five cell lines viability, CellTiter-Glo ATP luminescence, 48-72 h; max response: hits give low values
# How it was run: as §1
# HEK293T [2] = assay: qHTS assay to identify novel small-molecules to repurpose for Merkel cell carcinoma treatment (AID 1296009); details: MCC and control cell lines, CellTiter-Glo viability, 72 h; at 44.8 µM (top of the series) unless noted; note: nearly all actives have a fitted effect of over 60% in size
# How it was run: (§2)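 Viability readout: ATP luminescence (CellTiter-Glo) after 72 hr drug exposure at 37 degree celsius. Dose-response format was 8 points for NPC and 11 points for MIPE; data normalized to in-plate controls.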
# NIH3T3 [3] = assay: as above; details: MCC and control cell lines, CellTiter-Glo viability, 72 h; at 44.8 µM (top of the series) unless noted
# How it was run: as §2
# C33A = assay: Primary qHTS to identify gynecologic anti-cancer compounds using libraries of approved drugs and bioactive compounds (AID 1345084); details: Gynecologic cancer cell panel viability, ATPlite luminescence, 48 h; series mostly up to 57.5 µM; note: nearly all actives have a fitted effect of over 55% in size
# How it was run: (§3)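 48 h compound exposure at 37 C, 5% CO2; five-point qHTS. ATPlite luminescence readout of cell ATP.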
# CAOV3 = assay: as above; details: Gynecologic cancer cell panel viability, ATPlite luminescence, 48 h; series mostly up to 57.5 µM
# How it was run: as §3
# CASKI = assay: as above; details: Gynecologic cancer cell panel viability, ATPlite luminescence, 48 h; series mostly up to 57.5 µM
# How it was run: as §3
# Es-2 = assay: as above; details: Gynecologic cancer cell panel viability, ATPlite luminescence, 48 h; series mostly up to 57.5 µM
# How it was run: as §3
# HeLa = assay: as above; details: Gynecologic cancer cell panel viability, ATPlite luminescence, 48 h; series mostly up to 57.5 µM
# How it was run: as §3
# Hek293T [4] = assay: as above; details: Gynecologic cancer cell panel viability, ATPlite luminescence, 48 h, control line for the selectivity index; series mostly up to 57.5 µM
# How it was run: as §3
# JEG-3 = assay: as above; details: Gynecologic cancer cell panel viability, ATPlite luminescence, 48 h; series mostly up to 57.5 µM
# How it was run: as §3
# HACAT = assay: qHTS assay to identify novel small-molecules to repurpose for Merkel cell carcinoma treatment (AID 1296009); details: MCC and control cell lines, CellTiter-Glo viability, 72 h; series mostly up to 44.8 µM; note: nearly all actives have a fitted effect of over 60% in size
# How it was run: as §2
# Potency is the fitted concentration of half-maximal effect.
smiles,measurement,setting,value
C=C1CCC2C(C)(COC(C)=O)CCCC2(C)C1CCC(C)CC(=O)O (configuration not stated),outcome,HEK293,inactive
same,max response,KB-3-1,8.96%
same,outcome,NIH3T3 [1],inactive
same,outcome,HEK293T [2],inactive
same,outcome,NIH3T3 [3],inactive
same,Potency,C33A,inactive
same,Potency,CAOV3,inactive
same,Potency,CASKI,inactive
same,Potency,Es-2,inactive
same,Potency,HeLa,inactive
same,Potency,Hek293T [4],inactive
same,Potency,JEG-3,inactive
CC1=C(C(=O)O)/C(=C\CO[C@@H]2O[C@H](CO)[C@@H](O)[C@H](O)[C@H]2O)C(OC(=O)/C=C\c2ccc(O)cc2)C1 (some centres not stated),outcome,HEK293,inactive
same,outcome,KB-3-1,inactive
same,max response,NIH3T3 [1],-21.6%
same,outcome,HEK293T [2],inactive [at 17.4 µM]
same,Potency,C33A,inactive
same,Potency,CAOV3,inactive
same,Potency,CASKI,inactive
same,Potency,Es-2,inactive
same,Potency,HeLa,inactive
same,Potency,Hek293T [4],inactive
same,Potency,JEG-3,inactive
CC(O)/C=C/C1OC(=O)CC1Nc1ccc(C(=O)O)cc1 (configuration not stated),max response,HEK293,-8.85%
same,max response,KB-3-1,5.7%
same,outcome,NIH3T3 [1],inactive
same,outcome,NIH3T3 [3],inactive
same,Potency,C33A,inactive
same,Potency,CAOV3,inactive
same,Potency,CASKI,inactive
same,Potency,Es-2,inactive
same,Potency,HeLa,inactive
same,Potency,Hek293T [4],inactive
same,Potency,JEG-3,inactive
C[C@@H](Oc1cc(-n2cnc3ccc(OC4CCN(C)CC4)cc32)sc1C(N)=O)c1ccccc1C(F)(F)F,Potency,HEK293,0.0411 µM (active)
same,Potency,KB-3-1,0.0092 µM (active)
same,Potency,NIH3T3 [1],5.8 µM (active)
O=C(O)c1ccccc1NC(=O)N1CCC(c2ccccc2C(F)(F)F)CC1,outcome,HEK293,inactive
same,max response,KB-3-1,-2.67%
same,outcome,NIH3T3 [1],inactive
same,outcome,HEK293T [2],inactive
same,outcome,NIH3T3 [3],inactive
same,Potency,C33A,inactive
same,Potency,CAOV3,inactive
same,Potency,CASKI,inactive
same,Potency,Es-2,inactive
same,Potency,HeLa,inactive
same,Potency,Hek293T [4],inactive
same,Potency,JEG-3,inactive
C[C@@H]1O[C@@H](O[C@H]2[C@H](OC(=O)[C@]34CCC(C)(C)C[C@H]3C3=CCC5[C@@]6(C)C[C@H](O)[C@H](O[C@@H]7O[C@H](CO)[C@@H](O)[C@H](O)[C@H]7O)[C@@](C)(CO)C6[C@H](O)C[C@@]5(C)[C@]3(C)C[C@H]4O)OC[C@H](O)[C@@H]2O)[C@H](O)[C@H](O)[C@H]1O[C@@H]1OC[C@@H](O)[C@H](O[C@H]2OC[C@](O)(CO)[C@H]2O)[C@H]1O (some centres not stated),max response,HEK293,3.89%
same,max response,KB-3-1,3.95%
same,outcome,NIH3T3 [1],inactive
same,outcome,NIH3T3 [3],inactive [at 9.27 µM]
same,"activity change, negative = cytotoxicity",C33A,6.39% [at 6.55 µM]
same,"activity change, negative = cytotoxicity",CAOV3,27.3% [at 6.55 µM]
same,"activity change, negative = cytotoxicity",CASKI,-4.03% [at 6.55 µM]
same,"activity change, negative = cytotoxicity",Es-2,1.52% [at 6.55 µM]
same,"activity change, negative = cytotoxicity",HeLa,19.6% [at 6.55 µM]
same,"activity change, negative = cytotoxicity",Hek293T [4],-3.35% [at 6.55 µM]
same,"activity change, negative = cytotoxicity",JEG-3,13.7% [at 6.55 µM]
Nc1nc(-n2cc(C(=O)O)c(=O)c3cc(F)c(N4CC(O)C4)c(Cl)c32)c(F)cc1F,outcome,HEK293,inactive
same,max response,KB-3-1,-18.7%
same,max response,NIH3T3 [1],2.73%
same,outcome,HEK293T [2],inactive
same,Potency,C33A,inactive
same,Potency,CAOV3,inactive
same,Potency,CASKI,inactive
same,Potency,Es-2,inactive
same,Potency,HeLa,inactive
same,Potency,Hek293T [4],inactive
same,Potency,JEG-3,inactive
OC1CCC(Nc2ncc3nc(Nc4c(F)cc(F)cc4F)n([C@H]4CCOC4)c3n2)CC1 (some centres not stated),outcome,HEK293,inactive
same,outcome,KB-3-1,inactive
same,max response,NIH3T3 [1],3.11%
same,outcome,HEK293T [2],inactive
same,Potency,C33A,inactive
same,Potency,CAOV3,inactive
same,Potency,CASKI,inactive
same,Potency,Es-2,inactive
same,Potency,HeLa,inactive
same,Potency,Hek293T [4],inactive
same,Potency,JEG-3,inactive
CNC(=O)c1ccccc1Nc1nc(Nc2ccc3c(c2OC)CCCC(N2CCN(CCO)CC2)C3)ncc1Cl (configuration not stated),Potency,HEK293,5.17 µM (active)
same,Potency,KB-3-1,10.3 µM (active)
same,Potency,NIH3T3 [1],9.2 µM (active)
same,Potency,HACAT,5.8 µM (active)
same,Potency,CAOV3,10 µM (active)
same,Potency,CASKI,17.8 µM (active)
same,Potency,JEG-3,inactive
COc1cc(Nc2nc3ccccc3nc2NS(=O)(=O)c2ccc(NC(=O)c3ccc(OC)c(C)c3)cc2)cc(OC)c1,max response,HEK293,1.81%
same,outcome,KB-3-1,inactive
same,outcome,NIH3T3 [1],inactive
same,outcome,NIH3T3 [3],inactive
same,Potency,C33A,inactive
same,Potency,CAOV3,inactive
same,Potency,CASKI,inactive
same,Potency,Es-2,inactive
same,Potency,HeLa,inactive
same,Potency,Hek293T [4],inactive
same,Potency,JEG-3,inactive
C[C@]12C[C@@H](O)[C@@H]3C[C@@]1(O[C@@H]1O[C@H](CO)[C@@H](O)[C@H](O)[C@H]1O)[C@]3(COC(=O)c1ccccc1)C(=O)O2,outcome,HEK293,inactive
same,max response,KB-3-1,4.54%
same,outcome,NIH3T3 [1],inactive
same,outcome,HEK293T [2],inactive [at 17.4 µM]
same,outcome,NIH3T3 [3],inactive [at 17.4 µM]
same,Potency,C33A,inactive
same,Potency,CASKI,inactive
same,Potency,Es-2,inactive
same,Potency,HeLa,inactive
same,Potency,Hek293T [4],inactive
same,Potency,JEG-3,inactive
CN(C)CC1CCOC1(c1ccccc1)c1ccccc1 (configuration not stated),max response,HEK293,-21.7%
same,max response,KB-3-1,5.01%
same,outcome,NIH3T3 [1],inactive
same,outcome,NIH3T3 [3],inactive [at 17.4 µM]
same,Potency,C33A,inactive
same,Potency,CAOV3,inactive
same,Potency,CASKI,inactive
same,Potency,Es-2,inactive
same,Potency,HeLa,inactive
same,Potency,Hek293T [4],inactive
same,Potency,JEG-3,inactive
